The values below come from PubChem BioAssay (NCATS).

Results filed as inconclusive are left out. Entries that show only a call come without a potency. Values without a mark were called inactive. Activity calls are given as the source filed them. The call rests on the fitted dose curve; in most records, active means well fitted inhibition curve with a large enough effect; inconclusive means small, poorly fitted or top-dose-only effect; inactive means flat fitted curve, though single readings scatter.
Further: nearly all actives have a fitted effect of over 60% in size.
Potency means the concentration at half of the fitted maximal effect.

The first test relates to PC15. Kind of test: qHTS profiling for inhibitors of Plasmodium falciparum proliferation (AID 504749). The conditions noted are these: P. falciparum in erythrocytes, SYBR Green DNA, 72 h; series mostly up to 28.7 µM. The essentials:
(§1)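 P. falciparum-infected erythrocytes (0.3% parasitemia, 2.5% hematocrit final) were exposed to compounds for 72 h at 37 C in 5% CO2, then lysed with SYBR Green buffer overnight at room temperature; parasite DNA fluorescence was normalized to artemisinin and DMSO controls.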
`CCCCc1ccc(C(=O)O)nc1`: the Potency result is “inactive”.
For the compound `CCCN1CCC[C@H](c2cccc(O)c2)C1`, the Potency result was “inactive”.
The same measure, in the same setting: the entry for `CC(C)NC(C)Cc1ccc(I)cc1` (stereo not given) is “inactive”; for `NC(=O)CN1CC(O)CC1=O` (stereo not given) it is “inactive”; for `c1ccc(C2(c3ccccc3)CC2C2=NCCN2)cc1` (stereo not given) it is 5.62 µM (active).

In the next test the test system is PC26. Described as above. The settings on record: P. falciparum in erythrocytes, SYBR Green DNA, 72 h; series mostly up to 28.7 µM. The essentials: as §1
On to `CCCCc1ccc(C(=O)O)nc1`, for which the Potency entry is “inactive”.
Still for that read-out and setting: to `CCCN1CCC[C@H](c2cccc(O)c2)C1` belongs “inactive”; to `NC(=O)CN1CC(O)CC1=O` (stereo not given), “inactive”.
Still for that read-out and setting: to `c1ccc(C2(c3ccccc3)CC2C2=NCCN2)cc1` (stereo not given) belongs “inactive”.

The test system of another test is PC49. The description is as above. The settings on record: P. falciparum in erythrocytes, SYBR Green DNA, 72 h; series mostly up to 28.7 µM. The method, boiled down:
as §1
As to `CCCCc1ccc(C(=O)O)nc1`, the Potency entry is “inactive”.
Consider `CCCN1CCC[C@H](c2cccc(O)c2)C1`, for which the Potency entry is “inactive”.
Same read-out and setting: the entry for `CC(C)NC(C)Cc1ccc(I)cc1` (stereo not given) is “inactive”; for `NC(=O)CN1CC(O)CC1=O` (stereo not given) it is “inactive”.
Still for that read-out and setting: to `c1ccc(C2(c3ccccc3)CC2C2=NCCN2)cc1` (stereo not given) belongs “inactive”.

A further test concerns SC27B. The test is described as above. The settings on record: P. falciparum in erythrocytes, SYBR Green DNA, 72 h; series mostly up to 28.7 µM. The method, boiled down: as §1
Turning to `CCCCc1ccc(C(=O)O)nc1`, the Potency entry was “inactive”.
On to `CCCN1CCC[C@H](c2cccc(O)c2)C1`, for which the Potency result was “inactive”.
Still for that read-out and setting: to `CC(C)NC(C)Cc1ccc(I)cc1` (stereo not given) belongs “inactive”.
Same read-out and setting: to `NC(=O)CN1CC(O)CC1=O` (stereo not given) belongs “inactive”; to `c1ccc(C2(c3ccccc3)CC2C2=NCCN2)cc1` (stereo not given), “inactive”.

The subject of the next test is TAB109. Described as above. The conditions noted are these: P. falciparum in erythrocytes, SYBR Green DNA, 72 h; series mostly up to 28.7 µM. The essentials: as §1
For `CCCCc1ccc(C(=O)O)nc1`, the Potency entry is “inactive”.
On the same count and under the same terms, the entry for `CCCN1CCC[C@H](c2cccc(O)c2)C1` is “inactive”.
Same read-out and setting: the entry for `CC(C)NC(C)Cc1ccc(I)cc1` (stereo not given) is “inactive”; for `NC(=O)CN1CC(O)CC1=O` (stereo not given) it is “inactive”.
Still for that read-out and setting: to `c1ccc(C2(c3ccccc3)CC2C2=NCCN2)cc1` (stereo not given) belongs “inactive”.

The subject of the next test is TAB113. The test is described as above. The conditions noted are these: P. falciparum in erythrocytes, SYBR Green DNA, 72 h; series mostly up to 28.7 µM. The method, boiled down: as §1
For `CCCCc1ccc(C(=O)O)nc1`, the Potency result is “inactive”.
On to `CCCN1CCC[C@H](c2cccc(O)c2)C1`, for which the Potency entry was “inactive”.
For `CC(C)NC(C)Cc1ccc(I)cc1` (stereo not given), the Potency entry was “inactive”.
The same measure, in the same setting: the entry for `NC(=O)CN1CC(O)CC1=O` (stereo not given) is “inactive”; for `CN[C@@H]1C[C@@H](c2ccc(Cl)c(Cl)c2)c2ccccc21` it is “inactive”; for `c1ccc(C2(c3ccccc3)CC2C2=NCCN2)cc1` (stereo not given) it is “inactive”.

A further test deals with TAB165. Described as above. The settings on record: P. falciparum in erythrocytes, SYBR Green DNA, 72 h; series mostly up to 28.7 µM. The method, boiled down: as §1
With `CCCCc1ccc(C(=O)O)nc1`, the Potency entry was “inactive”.
Still for that read-out and setting: to `CCCN1CCC[C@H](c2cccc(O)c2)C1` belongs “inactive”; to `CC(C)NC(C)Cc1ccc(I)cc1` (stereo not given), “inactive”.
On the same count and under the same terms, the entry for `NC(=O)CN1CC(O)CC1=O` (stereo not given) is “inactive”; for `c1ccc(C2(c3ccccc3)CC2C2=NCCN2)cc1` (stereo not given) it is “inactive”.

Another test has as its system W2. Described as above. The conditions noted are these: P. falciparum in erythrocytes, SYBR Green DNA, 72 h; series mostly up to 28.7 µM. The essentials: as §1
As to `CCCCc1ccc(C(=O)O)nc1`, the Potency result is “inactive”.
Turning to `CCCN1CCC[C@H](c2cccc(O)c2)C1`, the Potency was 15.1 µM (active).
Take `CC(C)NC(C)Cc1ccc(I)cc1` (stereo not given): the Potency was 10.7 µM (active).
The same measure, in the same setting: to `NC(=O)CN1CC(O)CC1=O` (stereo not given) belongs “inactive”; to `CN[C@@H]1C[C@@H](c2ccc(Cl)c(Cl)c2)c2ccccc21`, 4.78 µM (active).

In the next test the test system is HaCat. Kind of test: Cytotoxic Profiling of Annotated Libraries Using Quantitative High-Throughput Screening (AID 1296008). The conditions noted are these: Five cell lines viability, CellTiter-Glo ATP luminescence, 48-72 h; max response: stronger effect = lower value. The essentials:
(§2)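 Compounds were pin-transferred onto cells and incubated 48 or 72 hr at 37 degree Celsius, 95% humidity. CellTiter-Glo was added, plates sat 10 min at room temperature, then ATP-coupled luminescence was imaged as the viability read-out.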
On the technique in general: In ATP-based viability assays light output follows the ATP content of the culture.
As for `O=[N+]([O-])c1cc([N+](=O)[O-])c2ccccc2c1`, the result was inactive.
Take `CC(C)[C@H]1C(=O)N[C@H](CO)Cc2c[nH]c3cccc(c23)N1C`: the max response was -1.9%.
Regarding `C=CCC1=C(C)C(OC(=O)C2C(C=C(C)C)C2(C)C)CC1=O` (stereo not given), the compound was called inactive.
Still for that read-out and setting: to `COc1nn(CSP(=S)(OC)OC)c(=O)s1` belongs “inactive”.
In the case of `N=c1c2c(-c3ccccc3)c(-c3ccccc3)n(Cc3ccccc3)c2ncn1C1CCC(O)CC1` (stereo not given), the max response was -23%.
On to `C[C@]12COC(=O)C[C@@H]1CC[C@@H]1[C@H]2CC[C@@]2(C)[C@H]1CC[C@]2(C)O`, for which the outcome was inactive.
Regarding `CCCCCCCCc1ccc(O)cc1`, the Potency was 24.6 µM (active).
`COC[C@H]1OC(=O)c2coc3c2[C@@]1(C)C1=C(C3=O)[C@@H]2CC[C@H](O)[C@@]2(C)C[C@@H]1OC(C)=O`: the max response was -14.2%.
Same read-out and setting: the figure for `CC(=CCCC1=CCC(C2=CC(=O)OC2O)OC1O)CCC1=C(C)CCCC1(C)C` (stereo not given) is -18.3%.
Consider `CCCN(CCC)c1c([N+](=O)[O-])cc(S(N)(=O)=O)cc1[N+](=O)[O-]`, for which the Potency is 68.6 µM (active).

The test system of another test is KB-3-1. The test is described as above. The settings on record: Five cell lines viability, CellTiter-Glo ATP luminescence, 48-72 h; max response: stronger effect = lower value. The method, boiled down:
as §2
Turning to `O=[N+]([O-])c1cc([N+](=O)[O-])c2ccccc2c1`, the max response is -6.84%.
Same read-out and setting: the figure for `CCCCc1ccc(C(=O)O)nc1` is 2.2%; for `c1cc2ccc3cccc4ccc(c1)c2c34` it is -15.2%.
The same measure, in the same setting: the figure for `ClC1=C(Cl)[C@]2(Cl)[C@@H]3[C@@H]4C[C@@H]([C@H]5O[C@@H]45)[C@@H]3[C@@]1(Cl)C2(Cl)Cl` is 13.3%.
Same read-out and setting: the figure for `CC(C)[C@H]1C(=O)N[C@H](CO)Cc2c[nH]c3cccc(c23)N1C` is 9.88%.
With `CCCN1CCC[C@H](c2cccc(O)c2)C1`, the max response was 0.305%.
Still for that read-out and setting: to `CC(C)NC(C)Cc1ccc(I)cc1` (stereo not given) belongs 2.96%.
On to `CC(=O)O[C@@]12CO[C@H]1C[C@H](O)[C@@]1(C)C(=O)[C@H](O)C3=C(C)[C@@H](O)C[C@@](O)([C@@H](OC(=O)c4ccccc4)[C@@H]21)C3(C)C`, for which the Potency was 3.32 µM (active).
With `C=CCC1=C(C)C(OC(=O)C2C(C=C(C)C)C2(C)C)CC1=O` (stereo not given), the max response was -7.18%.
Still for that read-out and setting: the figure for `NC(=O)CN1CC(O)CC1=O` (stereo not given) is 3.82%; for `COc1nn(CSP(=S)(OC)OC)c(=O)s1` it is -23.4%.
Still for that read-out and setting: to `CN[C@@H]1C[C@@H](c2ccc(Cl)c(Cl)c2)c2ccccc21` belongs -9.15%.
Still for that read-out and setting: to `C[C@]12COC(=O)C[C@@H]1CC[C@@H]1[C@H]2CC[C@@]2(C)[C@H]1CC[C@]2(C)O` belongs 0.496%; to `Nc1ccc(N=Nc2ccccc2)cc1`, -15.1%; to `CCCCCCCCc1ccc(O)cc1`, -0.951%.
Consider `COC[C@H]1OC(=O)c2coc3c2[C@@]1(C)C1=C(C3=O)[C@@H]2CC[C@H](O)[C@@]2(C)C[C@@H]1OC(C)=O`, for which the max response is -14.9%.
Still for that read-out and setting: the figure for `O=S(=O)(c1ccc(Cl)cc1)c1ccc(Cl)cc1` is -10.2%.
Take `CC(=CCCC1=CCC(C2=CC(=O)OC2O)OC1O)CCC1=C(C)CCCC1(C)C` (stereo not given): the max response was -6.74%.
`c1ccc(C2(c3ccccc3)CC2C2=NCCN2)cc1` (stereo not given): the max response was -1.25%.
With `CCCN(CCC)c1c([N+](=O)[O-])cc(S(N)(=O)=O)cc1[N+](=O)[O-]`, the max response was -9.77%.
